In PubChem BioAssay (NCATS) one finds max response, outcome and Potency data, which are given here for 14 compounds.

Where “and” joins values, the source holds several entries; their conditions need not be identical. Equal values may be shown once. Results filed as inconclusive are left out. Unmarked numbers belong to inactive results. Calls of active or inactive are those of the source. Calls come from the whole dose curve; as a rule, active = well fitted curve in the direction sought with a large enough effect; inconclusive = small, poorly fitted or top-dose-only effect, or another doubt; inactive = no such curve, though single readings can be large; an effect the other way counts as inactive or inconclusive.

Test [1] in a line: qHTS Assay for Identifying Gametocytocidal Compounds (AID 743244).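 Note: actives lower the fluorescent signal which means gametocytes are killed.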 Particulars: P. falciparum 3D7 stage III-V gametocytes, alamarBlue, 72 h; max response: stronger effect = lower value. The gist of the method: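 Viability read-out was resazurin reduction (alamarBlue, 24 h) measured at Ex 525/Em 598 nm. Beforehand, late-stage (III-V) 3D7 P. falciparum gametocytes at 20,000 cells/well were incubated with compound 72 h at 37C under 5% CO2.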
A general note: qHTS replaces the single test concentration by a dilution series.

Test [2] in a line: qHTS assay for cell viability of HEK293 cells (AID 743288). Note: nearly all actives have a fitted effect of over 50% in size. The settings on record: ATP luminescence (CellTiter-Glo), 18 h; max response: stronger effect = lower value. Put shortly:
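Parental HEK293 cells were seeded at 2,000 cells/well, rested at least 5 h at 37 C, then exposed to compounds in DMSO for 18 h at 37 C. Viability was read as ATP-dependent luciferase luminescence after 30 min at room temperature.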

Test [3] can be described thus: qHTS assay for cell viability of the p53RE-bla HCT-116 cell line (AID 743292). Note: nearly all actives have a fitted effect of over 55% in size. The gist of the method: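 Compound-exposed HCT-116 (p53RE-bla) cells, 4,000 per well, were kept 16 h at 37 C following a 5 h preincubation. Cell number was estimated from total ATP by CellTiter-Glo luminescence read after 30 min at room temperature.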
Test [4] can be described thus: qHTS assay to identify small molecule inhibitors of chordoma cells - UCH-1 (AID 1259355). Note: nearly all actives have a fitted effect of over 55% in size. The gist of the method: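 Luminescent ATP read-out (CellTiter-Glo, 30min at room temperature) measured viability of UCH-1 cells exposed for 48hr to test drugs at 15 concentrations, co-dosed with a five-agent combination of auranofin, camptothecin, doxorubicin, rubitecan and topotecan.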

A short description of test [5]: qHTS assay to identify small molecule inhibitors of chordoma cells - UCH-2 (AID 1259356). Note: series mostly up to about 46 µM.
Test [6] is described as follows: P-glycoprotein substrates identified in KB-8-5-11 adenocarcinoma cell line, qHTS therapeutic library screen (AID 1346987). Note: nearly all actives have a fitted effect of over 65% in size. Note: potency is the fitted concentration of half-maximal effect. The settings on record: outcome: dose series up to 44.5 µM unless noted. The gist of the method:
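KB-8-5-11: colchicine-selected sub-line of KB-3-1 over-expressing P-gp; assay medium lacked colchicine. 72 h drug exposure at 37 degree C, CellTiter-Glo.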
% is set by controls: 0 for no effect and ±100 for the full control effect.

In the case of `CC1=CC(=O)NS(=O)(=O)O1`, the max response in test [1] is -2.22%; in test [2], -5.77% and -0.759%. In test [3], the outcome was inactive. The Potency result in test [4], in test [5] and in test [6] was “inactive” in each case.
Regarding `Oc1cccc(O)c1O`, the max response in test [1] is -2.15%; in test [2] it was -17.5%. Also, the compound was called inactive in test [3]. Further, the Potency result in test [4], in test [5] and in test [6] was “inactive” in each case.
Turning to `Cc1nc(NS(=O)(=O)c2ccc(N)cc2)nc(C)c1Br`, in test [1], the max response was 21.7%. In addition, the Potency entry in test [4], in test [5] and in test [6] was “inactive” throughout.
On to `C=C1c2c(Cl)ccc(O)c2C(O)=C2C(=O)[C@]3(O)C(O)=C(C(N)=O)C(=O)[C@@H](N(C)C)[C@@H]3[C@@H](O)[C@H]12`, for which the max response in test [1] was 2.94%. Besides, the Potency result in test [4], in test [5] and in test [6] was “inactive” each time.
Turning to `NC(=O)OC[C@@H]1[C@H](NC(=O)/C(=N\OCC(=O)O)c2csc(N)n2)C(=O)N1S(=O)(=O)O`, the max response in test [1] was -1.55%. In addition, the Potency entry in test [4], in test [5] and in test [6] was “inactive” throughout.
On to `Cc1ncc[nH]1`, for which the figures for the max response in test [1] and in test [2] were 20% and -10.6%, respectively. The result in test [3] was inactive. Moreover, the Potency entry in test [4], in test [5] and in test [6] was “inactive” each time.
As for `CC(C)OC(=O)Nc1ccc2nc(-c3cscn3)[nH]c2c1`, the max response in test [1] is -0.783%. Besides, the Potency result in test [4] and in test [5] was “inactive” in each case. In addition, the Potency in test [6] was 4.61 µM (active).
In the case of `CCCCCCCCCCCCOCCCN`, the max response in test [1] is -2.81%. Besides, the Potency entry in test [4], in test [5] and in test [6] was “inactive” in each case.
As for `c1ccc2ccccc2c1`, the max response in test [1] was 6.18%; in test [2], -14.2% and 4.14%. The result in test [3] was inactive. In addition, the Potency result in test [4], in test [5] and in test [6] was “inactive” throughout.
Regarding `OC[C@H]1O[C@@H]2O[C@H]3[C@H](O)[C@@H](O)[C@@H](O[C@H]4[C@H](O)[C@@H](O)[C@@H](O[C@H]5[C@H](O)[C@@H](O)[C@@H](O[C@H]6[C@H](O)[C@@H](O)[C@@H](O[C@H]7[C@H](O)[C@@H](O)[C@@H](O[C@H]1[C@H](O)[C@H]2O)O[C@@H]7CO)O[C@@H]6CO)O[C@@H]5CO)O[C@@H]4CO)O[C@@H]3CO`, the max response in test [1] was -7.1%; in test [2], -12.8% and 1.56%. In addition, the result in test [3] was inactive. The Potency result in test [4], in test [5] and in test [6] was “inactive” throughout.
On to `C=C1[C@H](CO)[C@@H](O)C[C@@H]1n1cnc2c(=O)[nH]c(N)nc21`, for which the max response in test [1] is 18.1%. In addition, the Potency result in test [4] and in test [5] was “inactive” throughout.
As for `CC(=O)Oc1cccc(C(=O)O)c1OC(C)=O`, the max response in test [1] was 10.1%. For the same compound, the Potency result in test [4] and in test [5] was “inactive” in each case.
Consider `C[C@H](CCCC(C)(C)O)[C@H]1CC[C@H]2[C@@H]3CC=C4C[C@@H](O)CC[C@]4(C)[C@H]3CC[C@]12C`, for which the max response in test [1] is -7.2%. For the same compound, the Potency entry in test [4] and in test [5] was “inactive” each time.
`ClC(Cl)Cl`: the max response is 9.6% in test [1] and -2% in test [2]. In addition, in test [3], the outcome was inactive. The Potency entry in test [4], in test [5] and in test [6] was “inactive” throughout.
